According to the supplement of paper PMC8728848:
The sample as a whole holds a higher share of the strongest signals than the screen did.

Legend:
Experiment in all cases: glycan array binding signal (z-score within array); higher = stronger binding
Conditions in all cases: glycan notation: IUPAC condensed, linker removed
[1] = target: Fuc(a1-3)[Gal(b1-4)]GlcNAc
Method in brief: (§1)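 From the Consortium for Functional Glycomics database, 3228 arrays were curated, keeping only those whose protein sequence was available. Binding is given as a within-array Z-score averaged across arrays sharing a protein sequence and across linkers. Negative Z-scores can be read as non-binding.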

[2] = target: Fuc(a1-3)[Gal3S(b1-4)]GlcNAc
Method in brief: as §1

Gal(a1-2)Gal = target: Gal(a1-2)Gal
Method in brief: as §1

Gal(b1-2)Gal = target: Gal(b1-2)Gal
Method in brief: as §1

[3] = target: Gal3S(b1-3)[Fuc(a1-4)]GlcNAc
Method in brief: as §1

Glc(b1-4)Glc = target: Glc(b1-4)Glc
Method in brief: as §1

[4] = target: GlcNAc(a1-6)Gal(b1-4)GlcNAc
Method in brief: as §1

GlcNAc(b1-3)GalNAc = target: GlcNAc(b1-3)GalNAc
Method in brief: as §1

[5] = target: GlcNAc(b1-4)[GlcNAc(b1-6)]GalNAc
Method in brief: as §1

[6] = target: Man(a1-2)Man(a1-2)Man(a1-3)[Man(a1-2)Man(a1-3)[Man(a1-2)Man(a1-6)]Man(a1-6)]Man(b1-4)GlcNAc(b1-4)GlcNAc
Method in brief: as §1

[7] = target: Man(a1-2)Man(a1-2)Man(a1-3)[Man(a1-2)Man(a1-6)[Man(a1-3)]Man(a1-6)]Man(b1-4)GlcNAc(b1-4)GlcNAc
Method in brief: as §1

[8] = target: Man(a1-2)Man(a1-3)[Man(a1-6)]Man(a1-6)[Man(a1-2)Man(a1-3)]Man(b1-4)GlcNAc(b1-4)GlcNAc
Method in brief: as §1

[9] = target: Man(a1-3)[Man(a1-6)]Man(a1-6)[Man(a1-3)]Man(b1-4)GlcNAc(b1-4)GlcNAc
Method in brief: as §1

[10] = target: Man(a1-3)[Man(a1-6)]Man(b1-4)GlcNAc(b1-4)GlcNAc
Method in brief: as §1

[11] = target: Neu5Ac(a2-3)Gal(b1-3)[Fuc(a1-4)]GlcNAc
Method in brief: as §1

[12] = target: Neu5Ac(a2-3)[GalNAc(b1-4)]Gal(b1-4)Glc
Method in brief: as §1

[13] = target: Neu5Ac(a2-6)GalNAc(b1-4)GlcNAc
Method in brief: as §1

[14] = target: Neu5Ac(a2-8)Neu5Ac(a2-3)[GalNAc(b1-4)]Gal(b1-4)Glc
Method in brief: as §1

B1: FBG2 (Homo sapiens), Q9NRD1 (protein)
chain: MDAPHSKAALDSINELPENILLELFTHVPARQLLLNCRLVCSLWRDLIDLMTLWKRKCLREGFITKDWDQPVADWKIFYFLRSLHRNLLRNPCAEEDMFAWQIDFNGGDRWKVESLPGAHGTDFPDPKVKKYFVTSYEMCLKSQLVDLVAEGYWEELLDTFRPDIVVKDWFAARADCGCTYQLKVQLASADYFVLASFEPPPVTIQQWNNATWTEVSYTFSDYPRGVRYILFQHGGRDTQYWAGWYGPRVTNSSIVVSPKMTRNQASSEAQPGQKHGQEEAAQSPYRAVVQIFPPPVTIQQWNNATWTEVSYTFSDYPRGVRYILFQHGGRDTQYWAGWYGPRVTNSSIVVSPKMTRNQASSEAQPGQKHGQEEAAQSPYRAVVQI
- glycan array binding signal (z-score) [1]: -0.537
- glycan array binding signal (z-score) [2]: -0.236
- glycan array binding signal (z-score) (Gal(a1-2)Gal): -0.526
- glycan array binding signal (z-score) (Gal(b1-2)Gal): -0.363
- glycan array binding signal (z-score) [3]: 1.01
- glycan array binding signal (z-score) (Glc(b1-4)Glc): -0.116
- glycan array binding signal (z-score) [4]: -0.895
- glycan array binding signal (z-score) (GlcNAc(b1-3)GalNAc): -0.923
- glycan array binding signal (z-score) [5]: -0.787
- glycan array binding signal (z-score) [6]: 3.27
- glycan array binding signal (z-score) [7]: 3.69
- glycan array binding signal (z-score) [8]: 3.61
- glycan array binding signal (z-score) [9]: 4.08
- glycan array binding signal (z-score) [10]: 3.91
- glycan array binding signal (z-score) [11]: -0.752
- glycan array binding signal (z-score) [12]: -0.116
- glycan array binding signal (z-score) [13]: -0.582
- glycan array binding signal (z-score) [14]: -0.018
